Shown are actives, neighbours in structure and some others; about 7.3% of the full set was active somewhere.
Tau fibril FP – blocks human tau fibril formation measured by polarization | P10636 | K18 P301L tau heparin fibrillization, Alexa594 FP, 6 h | Potency, µM (doses to about 57.7 µM), without a hit: top-dose activity, negative = inhibition, most hits filed as inhibitors | 280,000 compounds, 0.39% hits | AID 1468; also: nearly all actives have a fitted effect of over 55% in size
Target sequence (P10636 561-689 P618L limits assumed): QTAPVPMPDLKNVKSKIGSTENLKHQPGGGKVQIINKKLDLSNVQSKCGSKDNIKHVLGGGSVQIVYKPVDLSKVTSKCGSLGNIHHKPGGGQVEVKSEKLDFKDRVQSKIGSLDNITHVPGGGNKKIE
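Compound effects on tau fibrillization are measured by Alexa 594 fluorescence polarization (ex 555, em 632 nm). K18 P301L tau is used at 15 uM with 0.24 uM labeled tracer, and 20 uM heparin induces aggregation over 6 hr at 37 C.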
Gal4-VP16 FLuc – inhibits Gal4-VP16 luciferase reporter, ROR gamma counter-screen. Drosophila S2 Gal4-VP16 UAS-luciferase, luminescence, 20 h. Potency, µM (highest dose often 53.6 µM), for the others: at the top dose activity, negative = inhibition, most hits filed as inhibitors. 310,000 compounds, 3.5% hits. AID 2546;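 also: Gal4-VP16 expression switched on by copper sulfate through the metallothionein promoter; nearly all actives have a fitted effect of over 50% in size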
Tau ThT inhib – inhibitors of human tau fibril formation, thioflavin T binding. P10636. recombinant tau K18 P301L, heparin-induced fibrillization, ThT fluorescence. Potency, µM (doses to about 57.4 µM), for the others: top-dose activity, negative = inhibition, usual class: inhibitors. 270,000 compounds, 2.1% hits; also: nearly all actives have a fitted effect of over 55% in size
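In this qHTS, human K18 P301L tau is incubated with compound and heparin for 6 hr at 37 C, and Thioflavin T fluorescence then reports fibril load.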
Tau fluor counter – counter-screen for tau fibril formation inhibitors; tau K18 P301L Alexa594 fluorescence, heparin fibrillization; Potency, µM (doses to about 57.7 µM), for the others: top-dose activity change, negative = decrease; 280,000 compounds, 0.93% hits; AID 1463; also: nearly all actives have a fitted effect of over 55% in size
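Human tau K18 P301L (15 uM unlabeled, 0.24 uM Alexa 594-labeled) in 100 mM sodium acetate pH 7 with 20 uM heparin, 6 hr at 37 C. ThT 30 uM added, 1 hr ambient; Alexa 594 FP and total fluorescence read at 555/632 nm.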
RORgamma inh – inhibitors of mouse ROR gamma transcriptional activity. 310,000 compounds, 5.4% hits. Potency, µM (series often up to 53.6 µM), for the others: at the top dose activity change, negative = inhibition, hits mostly inhibitors. P51450. Drosophila S2 Gal4-RORgamma UAS-luciferase reporter, 20 h. AID 2551; also: nearly all actives have a fitted effect of over 60% in size
Target sequence (P51450 whole entry, looked up, the tested form may be a part): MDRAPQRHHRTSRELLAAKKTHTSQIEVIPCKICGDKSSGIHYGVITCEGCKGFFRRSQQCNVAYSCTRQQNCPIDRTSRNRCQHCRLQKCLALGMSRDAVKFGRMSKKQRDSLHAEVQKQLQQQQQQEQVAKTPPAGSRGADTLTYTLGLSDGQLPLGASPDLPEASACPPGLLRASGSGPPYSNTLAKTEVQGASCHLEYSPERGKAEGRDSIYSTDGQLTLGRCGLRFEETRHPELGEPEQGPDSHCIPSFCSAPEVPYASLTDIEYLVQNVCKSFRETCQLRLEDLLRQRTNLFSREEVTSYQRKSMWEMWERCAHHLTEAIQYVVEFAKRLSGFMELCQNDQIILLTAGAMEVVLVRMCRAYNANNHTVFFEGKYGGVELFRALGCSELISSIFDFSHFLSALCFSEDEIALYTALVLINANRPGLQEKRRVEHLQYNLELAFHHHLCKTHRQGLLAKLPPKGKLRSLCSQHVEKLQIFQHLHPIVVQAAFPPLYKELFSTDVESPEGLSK
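Using a luciferase readout, inhibitors were identified by reduced reporter activity in Drosophila cells coexpressing a copper-inducible Gal4–ROR gamma fusion and UAS-driven Photinus luciferase, incubated 20 hr after 700 uM copper sulfate.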
* marks the source's active call; other numbers are inactive results; ? = inconclusive; . = no result shown; [ ] = another dose, or the depositor's remark. Calls follow the shape of the dose curve; as a rule, active = well fitted curve in the direction sought with a large enough effect; inconclusive = small, poorly fitted or top-dose-only effect, or another doubt; inactive = no such curve, though single readings can be large; an effect the other way counts as inactive or inconclusive. % is scaled to controls: 0 for no effect and ±100 for the full control effect; potency is read from the fitted curve at half-maximal effect.

SMILES | Tau fibril FP | Gal4-VP16 FLuc | Tau ThT inhib | Tau fluor counter | RORgamma inh
Cc1cc(/C=N/NC(=O)c2cccc([N+](=O)[O-])c2)c(C)n1-c1ccccc1 | ? | 4.5µM* | ? | ? | 3.5µM*
COC(=O)c1ccc(NC(=S)NC(=O)c2cc(-c3ccccc3)nc3ccccc23)cc1 | -13% | 2µM* | ? | -19% | 0.45µM*
O=C1/C(=C/c2ccc(N3CCCC3)cc2)NC(=S)N1C1CC1 | -3% | 11µM* | ? | ? | 7.1µM*
COc1ccc(N2C(S)=C(C#N)C(=O)NC2c2ccc(OC)c(OC)c2)cc1 (configuration not stated) | ? | -28% | 28µM* | -25% | 11µM*
CC(=O)c1ccc(NC(=O)OCCN2CCN(Cc3ccccc3)CCC2=O)cc1 | -18%[81.3 µM] | -4% | -17%[81.4 µM] | ? | -14%
CCN(CC)CCCCNc1ncc2cc(-c3cc(OC)cc(OC)c3)c(NC(=O)NC(C)(C)C)nc2n1 | . | ? | . | . | 31%
CCCCCC(=O)/C=C/C=C\CCCCCCCC(=O)O | 4% | 3% | -3% | -4% | 5%
CC1=CC(=O)N(c2ccn(C)n2)C1=O | -13% | 13µM* | -12% | -14% | 14µM*
CCOC(=O)C(C)On1c(-n2nc(C)cc2C)nc2ccccc2c1=O (configuration not stated) | . | 6.3µM* | . | . | 2.5µM*
CCCN(CCC)c1nc(-c2ccccc2F)nc2ccccc12 | -6% | . | ? | -13% | .
NC(=O)/C(=N\OC(=O)c1ccco1)c1nc(-c2ccc(Br)cc2)cs1 | 1% | ? | ? | -9% | 4.5µM*
COc1ccc(NC(=O)NC(C)(C(F)(F)F)C(F)(F)F)cc1 | 5% | 1% | -7% | -4% | 7%
Cc1ccc(C(=O)O)cc1NC(=S)NC(=O)c1ccc(-c2ccccc2)cc1 | -4% | -11% | ? | 10% | -17%
Cc1cc(/C=N/n2cnnc2)c(C)n1-c1ccc(OCc2ccc(Cl)cc2Cl)cc1 | 11% | 11µM* | ? | -28% | 0%
O=C(Cn1cc(C(F)(F)F)ccc1=O)N/N=C/c1ccccc1O | 3% | 10µM* | -1% | -2% | 2µM*
CN(C(=S)Nc1ccc(F)cc1)C1(c2ccccc2Cl)CCCCC1=O (configuration not stated) | -9% | -4% | -12% | -12% | 8.9µM*
Cc1nnsc1S(=O)c1ccc(Cl)cc1 (configuration not stated) | . | 3% | . | . | -22%
CN(C(=O)Cn1c(=O)n(CCC(=O)NCc2ccc3c(c2)OCO3)c(=O)c2sccc21)c1ccccc1 | -13% | . | -10% | -20% | .
Cc1cc(N2CCCCC2)nc2ccc(NC(=O)c3ccc(Br)o3)cc12 | ? | 8% | 8.9µM* | 25µM*[quencher] | 2%
c1ccc2oc(C3=NNC(=NC4CC4)SC3)cc2c1 | -7% | 11µM* | 14µM* | -23% | 3.5µM*
CC(=O)c1c(C)[nH]c(C(=O)OCCOc2ccccc2)c1C | -7% | 8.9µM* | -5% | -14% | 11µM*
COc1cccc(/C=N/NC(=O)C(=O)Nc2ccccc2OC(F)(F)C(F)F)c1 | -10% | -25% | -3% | 0% | -29%
CC(C)S(=O)(=O)c1csc(NC(=O)Nc2ccc(Cl)cc2)c1 | ? | 29% | -4% | 16µM*[quencher] | 29%
CCCSc1ncc(Cl)c(C(=O)Nc2ccc(S(=O)(=O)N3CCCC(C)C3)cc2)n1 (configuration not stated) | -12% | . | -1% | ? | .
Nc1nc(-c2ccccc2)c(-c2ccccc2)n1N | . | 1.4µM* | . | . | 0.4µM*
SMILES | Tau fibril FP | Gal4-VP16 FLuc | Tau ThT inhib | Tau fluor counter | RORgamma inh
COc1cc(C(=O)Nc2cc(C)c(O)c(-c3nc4ccccc4s3)c2)cc(OC)c1OC | 3% | . | -4% | -28% | .
Cc1ccc(/C=C/C(=O)N2CCCN(C(=O)/C=C/c3ccc(C)cc3)CC2)cc1 | 0% | 1% | ? | -16% | 24%
COc1cccc(-c2nccc(-n3ccnc3)n2)c1 | -1% | -24% | ? | -21% | -38%
CCNc1ccc(-c2nc(-c3ccncc3)no2)cc1[N+](=O)[O-] | -1% | . | 2% | 2% | .
COc1cccc(C(=O)Nc2nnc(-c3ccc(F)cc3)o2)c1 | 8% | 1.8µM* | -8% | -2% | 5µM*
N=C1/C(=C\c2coc3ccc(O)cc3c2=O)C(=O)N=C2SC=CN12 | -14% | -5% | 13µM* | ? | 2%
Cc1cccc(-n2c(-c3ccccc3)c[nH]c2=S)c1C | . | 7.1µM* | . | . | 2.2µM*
CC(=O)Nc1nnc(-c2ccc3c(c2)CCCC3)o1 | -4% | 3.5µM* | -13% | -5% | 7.1µM*
Nc1ncnc2c1ncn2[C@@H]1O[C@H](COP(=O)(O)OP(=O)(O)OC[C@H]2OC(O)[C@H](O)[C@@H]2O)[C@@H](O)[C@H]1O (some centres not stated) | -13% | . | -11% | -8% | .
CCOc1cc(NC(=S)Nc2ccccc2)c(OCC)cc1NC(=O)c1ccccc1 | 8% | 10µM* | ? | -20% | 1.8µM*
CCCc1ccc(OC(=O)CSc2nnc(-c3cccs3)o2)cc1 | 4% | . | 4% | 1% | .
CCOC(=O)c1cc(NC(=O)c2ccc(C)cc2)c(=O)n2c1oc1ccccc12 | -11% | . | -2% | -15% | .
Fc1ccc(-c2cnn3c(-c4ccncc4)ccnc23)cc1 | 3% | 1% | 3.2µM* | -2% | 1%
Cc1cccc2sc(NNC(=O)C3=COCCO3)nc12 | 2% | 13µM* | -2% | -4% | 2.2µM*
CCc1ccc(CN(C)C(=O)c2cc(COc3cccc4cnccc34)on2)cc1 | . | ? | . | . | -10%
O=C1CNC(=S)N1C(CO)c1ccccc1 (configuration not stated) | . | -5% | . | . | 7%

Screens from PubChem.
